BAZ2B inh = qHTS Assay for Inhibitors of BAZ2B; Bromodomain adjacent to zinc finger domain protein 2B (Homo sapiens), Q9UIF8; AlphaScreen BAZ2B-H3K14Ac peptide displacement; Potency, µM (titrated, usually from 114 µM), actives largely listed as inhibitors; 360,000 tested, 4.4% active; also: nearly all actives have a fitted effect of over 60% in size
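AlphaScreen luminescence quantifies BAZ2B engagement of H3K14Ac peptide; the protein and biotinylated peptide are both at 50 nM final, buffer PBS pH 7.4 with 0.01% Tween-20, all steps at room temperature.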
G9a inh = qHTS Assay for Inhibitors of Histone Lysine Methyltransferase G9a; G9a H3K9 monomethylation, AlphaScreen, 2 h; Histone-lysine N-methyltransferase EHMT2 (Homo sapiens), Q96KQ7; 350,000 tested, 8.8% active; AID 504332, 2011; Potency, µM (doses to about 102 µM), most hits filed as inhibitors; also: nearly all actives have a fitted effect of over 75% in size
Target sequence (Q96KQ7 913-1193 limits assumed): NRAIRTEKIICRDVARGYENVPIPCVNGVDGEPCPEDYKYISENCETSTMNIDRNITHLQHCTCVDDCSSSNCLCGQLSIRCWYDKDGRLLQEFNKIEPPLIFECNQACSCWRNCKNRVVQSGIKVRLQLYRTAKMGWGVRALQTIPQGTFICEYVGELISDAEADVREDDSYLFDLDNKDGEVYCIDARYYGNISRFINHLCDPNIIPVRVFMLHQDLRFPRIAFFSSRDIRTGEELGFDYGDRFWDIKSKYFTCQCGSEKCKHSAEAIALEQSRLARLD
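AlphaScreen detection with an anti-monomethyl H3K9 antibody quantified product after a 2 h room-temperature reaction containing 500 nM biotinylated H3K9 peptide, 20 µM SAM and 20 nM enzyme, which had been preincubated 15 min with compound.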
JMJD2A Tudor = qHTS Assay for Inhibitors of JMJD2A-Tudor Domain. Potency, µM (series often up to 114 µM), hits mostly inhibitors. 390,000 tested, 4.4% active. AlphaScreen JMJD2A-Tudor / H3K4me3 peptide binding; also: nearly all actives have a fitted effect of over 50% in size
Sfp PPTase inh = qHTS Assay for Inhibitors of Bacillus subtilis Sfp phosphopantetheinyl transferase (PPTase) | 4'-phosphopantetheinyl transferase ffp (Bacillus subtilis), Q9F4F7 | Biochemical Sfp PPTase activity, qHTS | Potency, µM, most hits filed as inhibitors | 310,000 tested, 3.5% active | AID 1490, 2009;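 also: the enzyme is Sfp with the accession as filed and its product quenches rhodamine fluorescence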
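Buffer: 50 mM Hepes-Na pH 7.6, 10 mM MgCl2, 0.01% Nonidet P-40, 0.01% BSA. Enzyme 15 nM, pre-exposed to compound 15 min; substrates then added and fluorescence change tracked over 30 min.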
HP1b binding inh = HTS for Inhibitors of HP1-beta Chromodomain Interactions with Methylated Histone Tails | Chromobox protein homolog 1 (Homo sapiens), P83916 | AlphaScreen HP1-beta / biotin-H3K9me3 peptide binding | Potency, µM (highest dose often 114 µM), usual class: inhibitors | 390,000 tested, 0.56% active; also: nearly all actives have a fitted effect of over 70% in size
Target sequence (P83916 whole entry, looked up): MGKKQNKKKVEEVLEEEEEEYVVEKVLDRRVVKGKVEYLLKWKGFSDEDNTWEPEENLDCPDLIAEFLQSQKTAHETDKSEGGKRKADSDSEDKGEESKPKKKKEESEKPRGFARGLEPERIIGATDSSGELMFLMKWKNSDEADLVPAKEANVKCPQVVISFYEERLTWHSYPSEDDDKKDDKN
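Compound inhibition of the preformed complex between 50 nM HP1-beta and 50 nM biotinylated H3K9me3 peptide was read by AlphaScreen. Buffer was PBS pH 7.4 with 0.01% Tween-20. Incubations ran 30 min at room temperature, with 10 ug/mL donor/acceptor beads.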
Each line names hits and unclear results; the compound was inactive in the other large screens. An excerpt weighted towards active compounds, which were near 12% of everything screened. Calls follow the shape of the dose curve; as a rule, active = well fitted curve in the direction sought with a large enough effect; inconclusive = small, poorly fitted or top-dose-only effect, or another doubt; inactive = no such curve, though single readings can be large; an effect the other way counts as inactive or inconclusive.

O=C(COC(=O)CC1CC2CCC1C2)Nc1ccccc1[N+](=O)[O-] (stereo not given)	JMJD2A Tudor 50.1µM, HP1b binding inh inconclusive (no result: BAZ2B inh, G9a inh, Sfp PPTase inh)
CCN(CC)c1ccc(NC(=O)c2cc3c(OC)cccc3[nH]2)cc1	BAZ2B inh 20µM, G9a inh 8.9µM, JMJD2A Tudor 16µM, HP1b binding inh 45µM
CCOc1cc(CC(=O)N[C@@H](CC(C)C)c2ccccc2N2CCCCC2)ccc1C(=O)O	none
CC(Oc1ccc(Br)cc1)C(=O)Nc1cc(S(=O)(=O)N2CCOCC2)ccc1N1CCCC1 (stereo not given)	G9a inh inconclusive (no result: Sfp PPTase inh)
Cc1cc(C)c(OCCCNC2CCCC2)c(Br)c1	BAZ2B inh inconclusive, JMJD2A Tudor 79µM (no result: G9a inh)
Cc1ccc(NS(=O)(=O)c2cc(C(=O)N3CCN(CCO)CC3)ccc2C)cc1	BAZ2B inh 50µM, G9a inh 2µM, JMJD2A Tudor 79µM (no result: Sfp PPTase inh)
O=C1CC(N2CCOCC2)=NN1c1ccc([N+](=O)[O-])cc1	none (no result: G9a inh)
COC(=O)CNC(=O)c1ccc(NS(=O)(=O)c2cc([N+](=O)[O-])ccc2Cl)cc1	G9a inh 56µM
c1ccc2c(c1)CC/C2=N/Nc1nc2ccccc2[nH]1	BAZ2B inh inconclusive, Sfp PPTase inh 35µM
O=C1CCN(N=Nc2cccc(Cl)c2)N1	BAZ2B inh inconclusive, G9a inh 0.794µM (no result: JMJD2A Tudor, HP1b binding inh)
COc1ccc(S(=O)(=O)NC2CC(=O)N(c3ccccc3)C2)cc1C (stereo not given)	none (no result: Sfp PPTase inh)
COc1ccccc1N1CCN(/N=C/c2cc(OC)c(O)c(OC)c2)CC1	BAZ2B inh inconclusive, G9a inh 13µM, JMJD2A Tudor 89µM, Sfp PPTase inh 40µM
Cc1cc(Cl)c(OCCN2C(=O)NC(C)(C)C2=O)c(Br)c1	none
COc1cc(Cl)c(CN2CCC(CCC(=O)NC3CC3)CC2)cc1OC	none (no result: G9a inh)
CCSc1nnc(NC(=O)c2cc(=O)c3cc(C)ccc3o2)s1	none (no result: Sfp PPTase inh)
O=C(Nc1cc(Cl)ccc1-n1cncn1)c1ccc([N+](=O)[O-])s1	G9a inh inconclusive, JMJD2A Tudor inconclusive
O=C1Nc2ccccc2C1Cc1ccc(Br)cc1 (stereo not given)	none (no result: Sfp PPTase inh)
O=C(NC(=O)c1ccc(Cl)cc1)Nc1cc(N2CCCCC2)ncn1	JMJD2A Tudor 79µM (no result: BAZ2B inh, G9a inh, Sfp PPTase inh)
Cc1cc(C)c(S(=O)(=O)N2CCN(C(=O)N3CCCCC3)CC2)c(C)c1	none
CCOc1ccc(S(=O)(=O)Nc2cccc(C(=O)NCC(c3ccc(OC)cc3)N3CCOCC3)c2)cc1 (stereo not given)	G9a inh inconclusive
COc1ccc(C(=O)CCN2CCN(c3ccccc3OC)CC2)cc1	BAZ2B inh inconclusive, G9a inh 50µM, Sfp PPTase inh 50µM
CC(=O)N1CCN(c2ccc(NC(=O)c3ccc(C(C)(C)C)cc3)cc2)CC1	G9a inh 11µM
COc1ccc(-c2nnc(C3CCN(S(=O)(=O)c4cccc(Cl)c4)CC3)o2)cc1	G9a inh 11.2µM, JMJD2A Tudor inconclusive (no result: Sfp PPTase inh)
COc1ccc(NS(=O)(=O)c2cccs2)cn1	none
O=C1N/C(=C/c2ccc(N3CCOCC3)o2)C(=O)N1c1cccc(Cl)c1	G9a inh inconclusive, Sfp PPTase inh 8.9µM
CCOc1cc(C(=O)NCc2nc(-c3cccc(C)c3)no2)cc(OCC)c1OCC	none (no result: Sfp PPTase inh)
COc1cc(OC)c(C2CC(=O)N3CN(C)CSC3=C2C#N)cc1OC (stereo not given)	G9a inh 1.3µM, JMJD2A Tudor 4µM, Sfp PPTase inh 3.5µM
COC/C=C/C1=CC2=CC(=O)C(C)(OC(=O)c3cnc4ccccc4n3)C(=O)C2=CN1CCc1c[nH]c2ccccc12 (stereo not given)	none (no result: BAZ2B inh, G9a inh, JMJD2A Tudor, HP1b binding inh)
Cc1[nH]n(S(=O)(=O)Cc2ccccc2)c(=O)c1N=Nc1ccccc1Cl	G9a inh 50µM, JMJD2A Tudor inconclusive (no result: BAZ2B inh)
OC(c1ccccn1)C(O)c1ccccn1 (stereo not given)	JMJD2A Tudor 50.1µM (no result: BAZ2B inh, G9a inh, Sfp PPTase inh)
COc1cc(NS(=O)(=O)c2ccc(NC(=O)c3ccc(OC)c(Br)c3)cc2)nc(OC)n1	G9a inh inconclusive (no result: Sfp PPTase inh)
Cc1ccccc1-c1nnc(C2CCN(S(=O)(=O)c3ccc(Cl)cc3)CC2)o1	G9a inh 7.94µM (no result: Sfp PPTase inh)
COc1cc(S(=O)(=O)N(Cc2cccc(OC)c2OC)CC2CCCO2)ccc1-n1cnnn1 (stereo not given)	G9a inh 50µM
Cc1cn(C2CC(N=[N+]=[N-])C(CO)O2)c(=O)[nH]c1=O (stereo not given)	none (no result: BAZ2B inh, G9a inh, JMJD2A Tudor, HP1b binding inh)
Cc1oc2c(c1C(=O)c1ccccc1)C(=O)C(=O)c1ccccc1-2	BAZ2B inh 45µM, G9a inh inconclusive, JMJD2A Tudor inconclusive, Sfp PPTase inh 50µM
CCN(C(=O)COC(=O)/C=C/c1ccc(C)o1)c1c(N)n(Cc2ccccc2)c(=O)[nH]c1=O	G9a inh 11.2µM, JMJD2A Tudor 79.4µM, HP1b binding inh inconclusive (no result: Sfp PPTase inh)
O=C(COC(=O)Cc1c(Cl)cccc1Cl)Nc1ccc2[nH]c(=O)[nH]c2c1	G9a inh 50µM (no result: Sfp PPTase inh)
CN(C)CCCN(C(=O)c1ccc2c(c1)OCCO2)c1nc2ccccc2s1	none (no result: Sfp PPTase inh)
CCOc1ccc(S(=O)(=O)N=C(c2ccccc2)N2CCOCC2)cc1	none (no result: BAZ2B inh, G9a inh, Sfp PPTase inh)
COc1ccc(C2=NO[C@@H]3C(=O)N(c4ccc5c(c4)OCCO5)C(=O)[C@H]23)cc1OC	none
Cc1ccc(CN2CCN(Cc3ccccn3)CC2CCO)cc1 (stereo not given)	BAZ2B inh 56µM
O=C(O)CCc1ccc(S(=O)(=O)Nc2ccc(OCc3ccccc3)cc2)cc1	G9a inh 44.7µM
CCOC(=O)c1c(N)sc(C(=O)N2CCCCCC2)c1C	none
CCOC(=O)c1cc(-c2ccc(F)cc2)n(CCC(=O)Nc2nc3cc(C)c(C)cc3s2)c1C	none (no result: Sfp PPTase inh)
O=C(Nc1nnc(-c2ccc(Cl)cc2)o1)C1=COCCO1	BAZ2B inh 50.1µM, JMJD2A Tudor inconclusive
CN=C(c1ccc(C)cc1)n1c(=S)nc(-c2ccc(C)cc2)n(C)c1=S	G9a inh 39.8µM, HP1b binding inh inconclusive
CCN(CC)CCn1c(-c2ccccc2)nc2c(NCCOC)nc(C)nc21	none (no result: BAZ2B inh, G9a inh, JMJD2A Tudor, HP1b binding inh)
O=C(C[n+]1ccccc1)NNc1ccccc1	none (no result: Sfp PPTase inh)
Oc1c(Br)cc(Br)cc1/C=N/NC(=S)N[C@H]1CC2C=CC1C2 (stereo not given in full)	JMJD2A Tudor 40µM (no result: G9a inh)

Screening results deposited in PubChem by National Center for Advancing Translational Sciences (NCATS).
